Bioassay records as filed in PubChem.
Pf Dd2 inh: inhibitors of Plasmodium falciparum Dd2 growth; P. falciparum Dd2 growth, SYBR Green, 72 h; active compounds read low; AID 1159554; activity change, % at 10 µM; actives 2.3% (n = 94,000); in the data active = activity change below about -80%; inconclusive = no clear call, values can overlap the other calls
C diff HTS: inhibitors of Clostridium difficile growth. Clostridium difficile clinical isolate growth, OD600, 24 h; active compounds read low. actives 0.25% (n = 86,000). growth activity, negative = inhibition, % at 16 µg/mL (by protocol);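 active = mean growth activity at or below -80% and every replicate also at or below -80%; inconclusive = mean at or below -80% but some replicate above -80%; inactive = mean growth activity above -80%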;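 note: 0% = DMSO wells and -100% = levofloxacin 16 µg/mL wells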
T cruzi growth-1: blocks T. cruzi growth in NIH3T3 culture. inhibition, % at 8.34 µM. actives 5.9% (n = 77,000). T. cruzi beta-gal in NIH3T3, GalScreen luminescence, 90 h;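 active = mean inhibition above about 93%, with at least 55% of replicates each passing it, limit read from the data, passing the limit was not always enough; inconclusive = only one of those two conditions holds; inactive = neither condition holds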
T cruzi growth-2: blocks T. cruzi growth in NIH3T3 host cells. shares compounds with T cruzi growth-1. T. cruzi beta-gal in NIH3T3, GalScreen luminescence, 90 h. inhibition, % at 8.35 µM. actives 72% (n = 5,600). AID 651739;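 active = mean replicate inhibition above about 95% and at least 55% of replicates individually reaching it, limit read from the data; inconclusive = only one of the two criteria is met; inactive = neither criterion is met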
T cruzi growth-3: blocks T. cruzi growth in NIH3T3 host cells; shares compounds with T cruzi growth-1; T. cruzi beta-gal in NIH3T3, GalScreen luminescence, 90 h; inhibition, % at 2.09 µM; actives 21% (n = 5,600);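 active = mean inhibition above about 95%, with at least 55% of replicates also reaching it, limit read from the data; inconclusive = meets just one of the two conditions; inactive = meets neither condition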;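 note: plate controls were neutral control median for no effect and positive control median for full effect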
3T3 cytotox: NIH/3T3 (mouse) viability loss; shares compounds with T cruzi growth-1; NIH/3T3 viability, CellTiter-Glo ATP luminescence, 90 h; cytotoxicity (signal decrease), % at 8.35 µM; actives 14% (n = 5,600);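 active = mean signal decrease across replicates above about 35% based on untreated-well scatter, with enough replicates individually passing, limit read from the data; inconclusive = no rule stated though some were filed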;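 note: 0% = median of neutral control wells and 100% = median of positive control wells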
3T3 cytotox 2: cytotoxicity in mouse NIH/3T3 fibroblasts. shares compounds with T cruzi growth-1. NIH/3T3 viability, CellTiter-Glo ATP luminescence, 90 h. inhibition, % at 24.9 µM. actives 56% (n = 5,600);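 active = mean loss of cell viability signal at or above a set limit, and enough replicates individually reaching it; inconclusive = meets only the mean limit or only the replicate share; inactive = meets neither condition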;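 note: 0% = median of neutral control wells and 100% = median of positive control wells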
Numbers without * were called inactive; ? = inconclusive; nt = not tested or not shown. Sampled rows, rich in hits. Any-hit rate of the full collection: about 6.8%.

SMILES	Pf Dd2 inh	C diff HTS	T cruzi growth-1	T cruzi growth-2	T cruzi growth-3	3T3 cytotox	3T3 cytotox 2
C[C@@H]1CN([C@@H](C)CO)C(=O)Cc2cc(NS(=O)(=O)c3cccs3)ccc2O[C@@H]1CN(C)S(=O)(=O)c1ccccc1	-12.4	23.1	53.4	nt	nt	nt	nt
C[C@@H]1CN([C@H](C)CO)C(=O)c2cc(C#CC3CCCCC3)cnc2O[C@@H]1CN(C)C(=O)Nc1ccccc1	-5.1	7.3	nt	nt	nt	nt	nt
C[C@H](CO)N1C[C@H](C)[C@@H](CN(C)Cc2ccccn2)Oc2cc(-c3ccncc3)ccc2S1(=O)=O	-50.1	2.1	109.2*	98.7*	105.5*	55.3*	88.2*
CC(=O)N(C)C[C@@H]1Oc2cc(-c3cccc(F)c3)ccc2S(=O)(=O)N([C@@H](C)CO)C[C@@H]1C	-9.4	-3.1	20.3	nt	nt	nt	nt
COc1cccc(-c2ccc([C@@H]3[C@H]4CN(C(=O)NC(C)C)CCCCN4[C@H]3CO)cc2)c1	32.6	-1.9	74.6	nt	nt	nt	nt
CCNC(=O)[C@@H]1[C@@H](CO)[C@@H]2Cn3c(ccc(-c4ccncc4)c3=O)[C@@H]2N1Cc1ccccc1	6.8	1.0	42.1	nt	nt	nt	nt
Cc1ccc(-c2ccc3c(c2)O[C@H](CN(C)C(=O)Nc2ccccc2)[C@H](C)CN([C@H](C)CO)S3(=O)=O)cc1	-26.6	4.6	nt	nt	nt	nt	nt
COc1ccc(CNC(=O)C[C@H]2C[C@@H]3c4cc(NS(C)(=O)=O)ccc4O[C@@H]3[C@H](CO)O2)cc1	12.7	-0.2	20.6	nt	nt	nt	nt
CN(C)C(=O)c1cccc(-c2ccc3c(c2)[C@@H]2[C@@H](CCN2C(=O)C2CCOCC2)[C@@H](CO)N3)c1	4.0	0.2	94.1	nt	nt	nt	nt
C[C@@H]1CN([C@H](C)CO)C(=O)CCCn2cc(nn2)CO[C@@H]1CN(C)Cc1ccc(C(=O)O)cc1	27.5	3.1	nt	nt	nt	nt	nt
C[C@H]1CN([C@@H](C)CO)C(=O)c2cc(NS(=O)(=O)c3ccc(F)cc3)ccc2O[C@H]1CN(C)Cc1ccc(C(=O)O)cc1	36.1	0.1	12.5	nt	nt	nt	nt
Cc1cc(C(=O)Nc2cccc3c2O[C@H](CN(C)C)[C@@H](C)CN([C@H](C)CO)C3=O)n(C)n1	14.9	-1.9	12.6	nt	nt	nt	nt
CCCNC(=O)Nc1ccc2c(c1)C(=O)N(C)C[C@@H](OC)[C@H](C)CN(CCC(F)(F)F)[C@@H](C)CO2	nt	nt	29.0	nt	nt	nt	nt
CC(C)CC#Cc1ccc2c(c1)O[C@@H](CN(C)C(=O)Cc1ccncc1)[C@@H](C)CN([C@H](C)CO)S2(=O)=O	?	4.4	84.2	nt	nt	nt	nt
CCC(=O)N[C@@H]1CC[C@H](CCn2cc(-c3cccc(OC)c3)nn2)O[C@H]1CO	-6.2	2.1	-0.6	nt	nt	nt	nt
C[C@@H]1CN([C@H](C)CO)C(=O)c2cc(NC(=O)C3CCCCC3)ccc2O[C@@H](C)CCCCO[C@@H]1CN(C)Cc1ccc(C(F)(F)F)cc1	-35.5	3.8	?	93.1	113.3*	-5.2	-19.7
C[C@@H](O)C#Cc1ccc2c(c1)O[C@@H](CN(C)Cc1ccc(-c3ccccc3)cc1)[C@@H](C)CN([C@@H](C)CO)S2(=O)=O	-78.7	4.1	-45.9	nt	nt	nt	nt
CC(C)C#Cc1ccc2c(c1)O[C@H](CN(C)Cc1ccccn1)[C@@H](C)CN([C@H](C)CO)S2(=O)=O	-71.6	28.9	?	102.4*	73.5	65.1*	53.7*
COCCN(C[C@@H]1N[C@@H](CO)[C@@H]1c1ccc(-c2cccc(F)c2)cc1)C(C)=O	1.7	-9.5	104.6*	101.5*	38.8	-22.0	13.8
COCC#Cc1ccc([C@H]2[C@@H](CO)N3C(=O)CN(C(=O)CN4CCOCC4)C[C@@H]23)cc1	20.8	3.2	nt	nt	nt	nt	nt
C/C=C/c1ccc2c(c1)O[C@@H](CN(C)C(=O)c1cccc(F)c1)[C@@H](C)CN([C@@H](C)CO)S2(=O)=O	-58.1	0.2	?	86.4	31.5	13.4	?
Cc1ccc(S(=O)(=O)N[C@@H]2CC[C@H](CCNC(=O)C3CCCCC3)O[C@H]2CO)cc1	13.2	nt	6.0	nt	nt	nt	nt
N#C[C@@H]1[C@@H](c2ccc(C#CCC3CCCC3)cc2)[C@H](CO)N1C(=O)c1ccccn1	-23.8	-5.7	96.7*	?	111.5*	-1.3	106.7*
C[C@H](CO)N1C[C@H](C)[C@@H](CN(C)S(=O)(=O)c2cccs2)Oc2ccc(NC(=O)Nc3cccc4ccccc34)cc2C1=O	6.8	nt	-27.4	nt	nt	nt	nt
O=C(C[C@@H]1CC[C@@H]2[C@H](COC[C@@H](O)CN2S(=O)(=O)c2cccc(Cl)c2)O1)Nc1ccc(-c2ccccc2)cc1	-10.3	20.7	107.6*	97.5*	?	33.8	69.6*
SMILES	Pf Dd2 inh	C diff HTS	T cruzi growth-1	T cruzi growth-2	T cruzi growth-3	3T3 cytotox	3T3 cytotox 2
C[C@@H]1CCCCO[C@H](CN(C)C(=O)CCC(F)(F)F)[C@@H](C)CN([C@@H](C)CO)C(=O)c2cc(NC(=O)Cc3ccccc3)ccc2O1	nt	-8.8	81.3	nt	nt	nt	nt
COc1ccc(S(=O)(=O)N(C)C[C@H]2OCCCC[C@@H](C)Oc3ccc(NS(=O)(=O)c4ccccc4)cc3C(=O)N([C@H](C)CO)C[C@H]2C)cc1	nt	-10.8	115.3*	107.8*	63.6	7.3	-2.5
Cc1cccc(S(=O)(=O)N2C[C@H](O)COC[C@@H]3O[C@@H](CC(=O)NCc4ccc5c(c4)OCO5)CC[C@H]32)c1	-34.2	nt	24.9	nt	nt	nt	nt
C[C@H]1CCCCO[C@@H](CN(C)C(=O)Nc2ccc(C(F)(F)F)cc2)[C@@H](C)CN([C@@H](C)CO)C(=O)c2cc(NS(=O)(=O)c3ccc(Cl)cc3)ccc2O1	-35.7	1.1	1.9	nt	nt	nt	nt
C[C@@H]1CCCCO[C@@H](CN(C)C(=O)Nc2ccc(C(F)(F)F)cc2)[C@H](C)CN([C@H](C)CO)C(=O)c2cc(NS(=O)(=O)c3ccc(F)cc3)ccc2O1	-35.8	4.3	82.6	nt	nt	nt	nt
O=C(c1ccccn1)N1CC(=O)N2[C@H](CO)[C@@H](c3ccc(C#CCc4ccccc4)cc3)[C@@H]2C1	?	2.7	nt	nt	nt	nt	nt
C[C@H]1CCCCO[C@@H](CN(C)S(=O)(=O)c2ccccc2)[C@@H](C)CN([C@@H](C)CO)C(=O)c2cc(NC(=O)Nc3ccc(C(F)(F)F)cc3)ccc2O1	-82.7*	-7.2	99.8*	100.4*	112.5*	18.7	8.2
C[C@@H]1CN([C@@H](C)CO)C(=O)c2cc(/C=C/c3ccccc3)cnc2O[C@H]1CN(C)Cc1ccccc1F	-38.1	5.6	127.2*	?	107.9*	4.8	105.0*
CNC[C@@H]1Oc2ccc(NC(=O)c3ccncc3)cc2CC(=O)N([C@H](C)CO)C[C@@H]1C	-4.5	-1.7	17.2	nt	nt	nt	nt
O=C(C1CC1)N1CC[C@@H]2[C@H](CO)Nc3ccc(C#Cc4ccc(F)cc4)cc3[C@@H]21	-37.3	-19.2	64.5	nt	nt	nt	nt
C[C@H]1CN([C@@H](C)CO)C(=O)c2cc(NC(=O)CCCCCC(=O)Nc3ccccc3N)ccc2O[C@H]1CN(C)Cc1ccc(C(F)(F)F)cc1	-25.4	-0.3	90.1	nt	nt	nt	nt
C/C=C/c1cnc2c(c1)C(=O)N([C@H](C)CO)C[C@@H](C)[C@@H](CN(C)Cc1cccc(C(=O)O)c1)O2	-23.1	9.4	nt	nt	nt	nt	nt
